Measurements: PubChem BioAssay
Activity calls are given as the source filed them.

Legend:
[1] = E. coli DRC41 culture turbidity changes, primary screen, E. coli filamentation inducer project, strain DRC41, OD650, 48 h (AID 1152);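 also: E. coli MC1000 strain DRC41 lacking acrAB efflux pump and sulA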; conditions: E. coli DRC41 (acrAB sulA), higher = more signal, called active from +8 up or from −8 down
[2] = small-molecule binders of probe aLefty1, primary screen, biochemical, small-molecule microarray, 635/667 nm fluorescence (AID 1153); conditions: higher = more signal;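 also: score merges spot fluorescence with signal-to-noise ratio from the scanned slide images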
[3] = PSAC antagonists in infected red cells, primary screen, cell-based, P. falciparum Indochina, OD700, 1 h (AID 1154); conditions: P. falciparum Indochina infected RBC osmotic lysis, higher = more signal, called active from +8 up or from −8 down
[4] = PSAC antagonists in infected red cells, primary screen, cell-based, P. falciparum Indochina, OD700, 2 h (AID 1155);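 also: lysis reports solute entry through the parasite surface anion channel PSAC; channel blockers reduce lysis of infected cells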; conditions: P. falciparum Indochina infected erythrocytes, osmotic lysis OD700; higher = more signal, called active from +8 up or from −8 down
[5] = osmotic lysis modulators in infected erythrocytes, primary screen, PSAC antagonist project, cell-based, P. falciparum Indochina, OD700, 3 h (AID 1156); conditions: higher = more signal, called active from +8 up or from −8 down
[6] = PSAC antagonists in infected red cells, primary screen, cell-based, P. falciparum Indochina, OD700, 18 h (AID 1157); conditions: P. falciparum Indochina infected erythrocytes, osmotic lysis OD700, 18 h; higher = more signal, called active from +8 up or from −8 down
[7] = modulators of S6 phosphorylation in cells, primary screen, cell-based, A549, cytoblot, luminescence, serum-stimulated (AID 1158); conditions: A549 phospho-S6 cytoblot, 5 h, higher = more signal;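 also: serum-stimulated A549 lung adenocarcinoma cells; signal is phosphorylated S6 detected by cytoblot immunostaining with HRP secondary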
[8] = target: NADPH oxidase 2 (Homo sapiens) (UniProt P04839); assay: NOX2-dependent H2O2 signal modulators, primary screen, NOX inhibitor project, cell-based, HEK293-NOX2, PMA-stimulated, Amplex Red fluorescence (AID 1159); conditions: 45 min, higher = more signal, called active from +8 up or from −8 down; also: test concentration not given here
NADPH oxidase 2 (Homo sapiens), sequence (P04839 whole entry, looked up): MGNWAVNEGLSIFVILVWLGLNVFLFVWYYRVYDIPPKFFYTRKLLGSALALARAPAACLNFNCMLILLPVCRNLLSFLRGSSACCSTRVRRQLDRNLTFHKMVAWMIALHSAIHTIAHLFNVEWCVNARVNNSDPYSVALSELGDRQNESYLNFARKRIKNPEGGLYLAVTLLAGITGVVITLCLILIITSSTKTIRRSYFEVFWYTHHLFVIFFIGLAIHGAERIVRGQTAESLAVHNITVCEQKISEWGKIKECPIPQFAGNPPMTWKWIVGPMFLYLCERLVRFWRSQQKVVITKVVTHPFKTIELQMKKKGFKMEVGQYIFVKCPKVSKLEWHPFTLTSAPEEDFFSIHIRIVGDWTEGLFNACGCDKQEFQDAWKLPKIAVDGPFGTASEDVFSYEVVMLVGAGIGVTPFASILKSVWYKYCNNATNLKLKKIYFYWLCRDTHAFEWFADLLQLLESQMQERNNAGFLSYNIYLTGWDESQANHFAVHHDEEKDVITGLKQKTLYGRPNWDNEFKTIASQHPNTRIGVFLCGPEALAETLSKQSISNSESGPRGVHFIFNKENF

[9] = target: NADPH oxidase 4 (Homo sapiens) (UniProt Q9NPH5); assay: NOX4-dependent H2O2 signal modulators, primary screen, NOX inhibitor project, cell-based, HEK293-NOX4, tetracycline-induced, Amplex Red fluorescence (AID 1160); conditions: 45 min, higher = more signal, called active from +8 up or from −8 down
NADPH oxidase 4 (Homo sapiens), sequence (Q9NPH5 whole entry, looked up): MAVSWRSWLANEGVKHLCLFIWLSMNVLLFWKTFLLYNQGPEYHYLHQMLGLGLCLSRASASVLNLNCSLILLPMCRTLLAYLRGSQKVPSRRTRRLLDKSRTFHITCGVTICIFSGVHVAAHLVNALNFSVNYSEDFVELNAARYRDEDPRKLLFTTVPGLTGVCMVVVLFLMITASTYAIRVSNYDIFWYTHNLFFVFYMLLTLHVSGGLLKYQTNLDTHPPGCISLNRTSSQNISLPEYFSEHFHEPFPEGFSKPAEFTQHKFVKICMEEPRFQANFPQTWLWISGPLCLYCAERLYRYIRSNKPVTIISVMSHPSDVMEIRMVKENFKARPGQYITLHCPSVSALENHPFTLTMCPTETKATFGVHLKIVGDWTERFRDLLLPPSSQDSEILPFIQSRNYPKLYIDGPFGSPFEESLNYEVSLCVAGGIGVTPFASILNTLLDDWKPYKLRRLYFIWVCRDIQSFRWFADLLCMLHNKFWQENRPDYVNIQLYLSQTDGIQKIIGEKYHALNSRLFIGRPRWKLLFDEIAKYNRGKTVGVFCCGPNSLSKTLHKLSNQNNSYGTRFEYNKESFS

[10] = target: NADPH oxidase 5 (Homo sapiens) (UniProt Q96PH1); assay: NOX5-dependent H2O2 signal modulators, primary screen, NOX inhibitor project, cell-based, HEK293-NOX5, Amplex Red fluorescence (AID 1161); conditions: HEK293-NOX5, ionomycin, 45 min, higher = more signal
NADPH oxidase 5 (Homo sapiens), sequence (Q96PH1 whole entry, looked up): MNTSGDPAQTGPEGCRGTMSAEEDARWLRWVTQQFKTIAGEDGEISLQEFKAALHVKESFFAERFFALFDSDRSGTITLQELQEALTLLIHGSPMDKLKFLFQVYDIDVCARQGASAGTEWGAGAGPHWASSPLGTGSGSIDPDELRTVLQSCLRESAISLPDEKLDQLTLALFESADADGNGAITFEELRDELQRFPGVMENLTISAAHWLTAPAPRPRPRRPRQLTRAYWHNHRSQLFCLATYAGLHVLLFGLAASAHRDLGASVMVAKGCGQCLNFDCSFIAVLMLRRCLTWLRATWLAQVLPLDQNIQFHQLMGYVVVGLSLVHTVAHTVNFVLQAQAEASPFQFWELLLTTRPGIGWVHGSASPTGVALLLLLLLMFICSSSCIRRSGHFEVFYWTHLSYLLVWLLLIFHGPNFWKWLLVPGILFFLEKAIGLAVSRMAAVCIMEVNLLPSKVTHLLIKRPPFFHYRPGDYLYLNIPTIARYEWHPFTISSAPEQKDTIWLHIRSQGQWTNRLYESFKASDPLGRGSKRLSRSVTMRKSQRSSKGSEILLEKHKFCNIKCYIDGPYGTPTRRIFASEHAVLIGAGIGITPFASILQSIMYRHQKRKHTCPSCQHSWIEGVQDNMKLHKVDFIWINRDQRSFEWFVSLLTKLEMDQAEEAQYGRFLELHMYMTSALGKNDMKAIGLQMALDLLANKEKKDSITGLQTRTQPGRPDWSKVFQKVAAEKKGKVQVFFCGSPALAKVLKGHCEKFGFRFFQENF

Structure (SMILES) | z-score [1] | composite z-score [2] | z-score [3] | z-score [4] | z-score [5] | z-score [6] | z-score [7] | z-score [8] | z-score [9] | z-score [10]
CCCNC(=O)[C@@H]1c2ccccc2C(=O)N(Cc2cc(F)cc(C(F)(F)F)c2)[C@H]1c1ccc(CO)cc1 | 1.86 (inactive) | 0.251 | 2.1 (inactive) | -0.314 (inactive) | 0.064 (inactive) | -0.73 (inactive) | 1.74 | 1.2 (inactive) | 0.609 (inactive) | 0.676
CCCC=C(CCC)[C@@H](NC(=O)c1ccc(C(F)(F)F)cc1)c1ccccc1 | -1.25 (inactive) | 0.718 | 0.666 (inactive) | -0.96 (inactive) | 0.394 (inactive) | -1.05 (inactive) | 1.47 | -3.96 (inactive) | -3.71 (inactive) | -3.65
CCOC(=O)C1=C[C@@H](c2ccccc2)N(S(=O)(=O)c2ccc(C)cc2)[C@H]1c1ccc(F)cc1 | -1.15 (inactive) | 0.275 | 1.66 (inactive) | 1.42 (inactive) | -0.101 (inactive) | 1 (inactive) | -0.217 | 0.108 (inactive) | 0.814 (inactive) | -0.291
COC(=O)C[C@H]1O[C@]2(C(=O)N(C)c3ccccc32)[C@@H](C)[C@@H]1[Si](C)(C)c1ccc(OC)cc1 | 2.42 (inactive) | -0.139 | 2.79 (inactive) | -1.17 (inactive) | -0.168 (inactive) | -2.34 (inactive) | 1.11 | 0.0822 (inactive) | 0.345 (inactive) | -0.451
O=C(NCC(O)CO)[C@]1(Cc2ccccc2)N=C(c2ccc(OCCCO)cc2)O[C@@H]1c1ccccc1 (stereo not given in full) | 0.738 (inactive) | 1.39 | 25.1 (active) | 12 (active) | 0.267 (inactive) | 0.35 (inactive) | 0.807 | 0.489 (inactive) | 1.68 (inactive) | 1.7
C=CCC(OC(C)=O)[C@@H]1[C@@H](N(Cc2cccc3ccccc23)C(=O)c2ccc(C)cc2)c2cc(OCCCO)ccc2N1C(=O)c1ccc(-c2ccccc2)cc1 (stereo not given in full) | 2.5 (inactive) | 0.0384 | 0.441 (inactive) | -1.33 (inactive) | -1.24 (inactive) | -1.5 (inactive) | 2.07 | -0.0559 (inactive) | 1.01 (inactive) | 2.96
C=CCc1cccc([C@@H]2[C@@H](C)CC[C@H]3C(=O)N4[C@H](c5cccc(CC=C)c5)[C@@H](C)CC[C@H]4C(=O)N23)c1 | 0.0258 (inactive) | 0.142 | 5.32 (inactive) | 1.46 (inactive) | 2.14 (inactive) | 0.738 (inactive) | -0.0433 | -0.23 (inactive) | -0.0735 (inactive) | -1.48
C=C(COC)/C(=C/C[C@@H](OC(=O)c1ccncc1)c1ccc(OCCO)cc1)c1cc(C(=O)OC)ccc1OC | 2.31 (inactive) | 0.0686 | 14.6 (active) | 0.629 (inactive) | 1.35 (inactive) | -1.53 (inactive) | 0.866 | 1.98 (inactive) | 2.24 (inactive) | -0.63
COCC(=C=CC[C@H](O)c1ccc(OCCO)cc1)C[C@H](O)c1ccccn1 | 1.36 (inactive) | -0.194 | 8.89 (active) | 0.989 (inactive) | 0.938 (inactive) | 0.48 (inactive) | -0.324 | 2.36 (inactive) | 1.71 (inactive) | 1.32
COc1cc2c(cc1OC)CN(C(=O)[C@H]1[C@@H]3C(=O)O[C@@H](c4ccccc4)[C@@H](c4ccccc4)N3[C@@H](c3ccccc3OCCO)[C@]13C(=O)Nc1ccc(C#CC4(O)CCCCCC4)cc13)CC2 | 2.29 (inactive) | 0.0686 | 3.02 (inactive) | 2.11 (inactive) | 3.25 (inactive) | 1.89 (inactive) | 0.389 | 1.07 (inactive) | 1.65 (inactive) | 1.43
Cc1ccc(S[C@]2(C(=O)NCCN3CCOCC3)CC(=O)N(C3Cc4ccccc4C3)[C@@H]2c2ccc(CO)cc2I)cc1 | 1.86 (inactive) | 0.392 | 6.65 (inactive) | -0.0443 (inactive) | 0.591 (inactive) | -0.926 (inactive) | 1.22 | 2.05 (inactive) | -1.59 (inactive) | 1.33
CO[C@H]1COC(=O)[C@H](C)NC(=O)CC=C[C@@H](C)[C@H](NS(=O)(=O)c2ccc(C)cc2)COC(=O)[C@@H](OCc2ccccc2)C=C[C@@H]1C | 0.117 (inactive) | -0.303 | 0.655 (inactive) | 0.637 (inactive) | 0.416 (inactive) | -0.14 (inactive) | 0.215 | 1.4 (inactive) | 0.815 (inactive) | 0.2
CC(c1ccccc1)C(O)C1C=CC2C(=O)N(C)C(=O)C2N1N(c1ccccc1)c1ccccc1 (stereo not given) | -1.04 (inactive) | 0.391 | 1.02 (inactive) | 0.386 (inactive) | 0.625 (inactive) | 0.777 (inactive) | -0.987 | -0.735 (inactive) | -0.411 (inactive) | -0.649
C[C@]1(C(=O)NCc2ccccc2)c2ccccc2C(=O)N(Cc2cc(C(F)(F)F)cc(C(F)(F)F)c2)[C@H]1c1ccc(CO)cc1 | 2.32 (inactive) | 0.364 | 6.25 (inactive) | 1.11 (inactive) | 0.709 (inactive) | 0.448 (inactive) | 3.92 | -1.35 (inactive) | -1.03 (inactive) | -1
CO[C@@H]1COC(=O)[C@H](COCc2ccccc2)NC(=O)CC=C[C@@H](C)[C@H](OC)COC(=O)[C@H](COCc2ccccc2)NC(=O)CC=C[C@H]1C | -0.207 (inactive) | 0.113 | -0.279 (inactive) | -0.562 (inactive) | -0.646 (inactive) | -1.73 (inactive) | 0.37 | 1.15 (inactive) | 0.931 (inactive) | 0.314
CC(C)CN1C(=O)[C@@]2(Cc3ccccc31)c1ccccc1C(=O)N(C1CCCCC1)[C@H]2c1ccc(CO)cc1 | 1.83 (inactive) | -0.101 | 0.838 (inactive) | -0.528 (inactive) | -0.0544 (inactive) | -1.24 (inactive) | 2.22 | -0.236 (inactive) | -1.31 (inactive) | 0.441
C=CCC1=C[C@H]2[C@H]([C@@H]3C=C[C@]2(CC=C)C(=O)[C@]32CO2)[C@@]2(CO2)C1=O | 2.45 (inactive) | 0.736 | 0.348 (inactive) | -0.877 (inactive) | 1.16 (inactive) | -1.87 (inactive) | 0.76 | -0.0349 (inactive) | 0.0495 (inactive) | -0.972
COc1ccc(C(=O)Nc2ccc(CN3C(=O)[C@]4(O[C@H](CCn5cc(CCO)nn5)[C@@H]([Si](C)(C)c5ccc(OC)cc5)[C@@H]4C)c4ccccc43)cc2)cc1 | 0.173 (inactive) | 0.0253 | 9.37 (active) | 2.64 (inactive) | 1.68 (inactive) | 1.67 (inactive) | -0.196 | 0.844 (inactive) | 0.392 (inactive) | 3.29
Cc1ccc(S[C@]2(C(=O)O)CC(=O)N(Cc3ccccc3)[C@@H]2c2ccc(CO)cc2)cc1 | 2.89 (inactive) | 0.0215 | 2.85 (inactive) | -0.263 (inactive) | 1.09 (inactive) | -0.707 (inactive) | 0.462 | -0.198 (inactive) | -0.197 (inactive) | 1.6
COc1ccc(CCNC(=O)[C@@]2(c3ccc([N+](=O)[O-])cc3)CC(=O)N(C(C)C)[C@@H]2c2ccc(CO)cc2)cc1 | 1.6 (inactive) | -0.0353 | 4.07 (inactive) | 0.208 (inactive) | 1.44 (inactive) | 0.621 (inactive) | 0.54 | 0.891 (inactive) | 0.433 (inactive) | 0.24
C=CC[C@@]12N=C(c3ccc(OCCCO)cc3)O[C@@H]1c1ccccc1CN(Cc1ccccc1)C2=O | 0.786 (inactive) | 0.271 | 28.3 (active) | 24.9 (active) | 3.34 (inactive) | 2.29 (inactive) | 0.557 | -1.33 (inactive) | -0.765 (inactive) | -1.71
CO[C@@H]1COC(=O)[C@@H]2CCCN2C(=O)CC=C[C@@H](C)[C@H](OC)COC(=O)[C@@H]2CCCN2C(=O)CC=C[C@H]1C | 1.11 (inactive) | -0.0984 | -0.0896 (inactive) | 0.0184 (inactive) | 0.11 (inactive) | -0.113 (inactive) | 0.956 | -0.353 (inactive) | 0.476 (inactive) | 0.606
COc1cc(CO)cc(I)c1O[C@H]1C=C(C(=O)NCCO)C[C@@H](NCCc2c[nH]c3ccccc23)[C@@H]1O | 0.878 (inactive) | 0.335 | 11.3 (active) | 0.928 (inactive) | 1.22 (inactive) | -0.869 (inactive) | 2.21 | -0.912 (inactive) | -1.4 (inactive) | -0.447
CCOC(=O)C[C@H]1[C@H](OC(=O)c2cc3ccccc3oc2=O)[C@@H](NC(=O)c2ccc3ccccc3c2)c2cc(OCCCO)ccc2N1C(=O)c1ccc2ccccc2n1 | 2.1 (inactive) | 0.19 | 11.1 (active) | 1.42 (inactive) | 0.865 (inactive) | 0.868 (inactive) | 0.63 | 0.985 (inactive) | 0.873 (inactive) | 2.17
CCCC/C=C/[C@H]([C@@H](O)Cc1ccccc1)N(CC#Cc1ccccc1)Cc1ccccc1Br | 2.99 (inactive) | -0.0061 | 2.63 (inactive) | 1.29 (inactive) | -0.0195 (inactive) | 0.522 (inactive) | 0.108 | -0.424 (inactive) | 0.426 (inactive) | -0.622
COCCCNC(=O)[C@@]1(Sc2ccc(C)cc2)CC(=O)N(Cc2cc(C(F)(F)F)cc(C(F)(F)F)c2)[C@@H]1c1ccc(CO)cc1I | 1.57 (inactive) | 0.162 | 2.3 (inactive) | 1.08 (inactive) | -0.34 (inactive) | 0.278 (inactive) | 0.411 | 2.35 (inactive) | -0.978 (inactive) | 1.75
